KCNQ2 pot: enhances the rat KCNQ2 potassium channel | B-score at 10 µM | CHO-K1 KCNQ2, FluxOR thallium flux fluorescence; hits give high values | AID 2239 | actives 0.54% (n = 310,000);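 active = fluorescence ratio B-score at least 3 SD of library B-scores, with initial fluorescence B-score within 3 of them, cut at about 5.3 in these data; same plate scores as AID 2156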;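 also: B-score of peak minus minimum over baseline fluorescence ratio after K+ and Tl+ stimulus; positive B-score means potentiation of KCNQ2 with more thallium influx and brighter signal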
Target sequence (O88943 whole entry, looked up): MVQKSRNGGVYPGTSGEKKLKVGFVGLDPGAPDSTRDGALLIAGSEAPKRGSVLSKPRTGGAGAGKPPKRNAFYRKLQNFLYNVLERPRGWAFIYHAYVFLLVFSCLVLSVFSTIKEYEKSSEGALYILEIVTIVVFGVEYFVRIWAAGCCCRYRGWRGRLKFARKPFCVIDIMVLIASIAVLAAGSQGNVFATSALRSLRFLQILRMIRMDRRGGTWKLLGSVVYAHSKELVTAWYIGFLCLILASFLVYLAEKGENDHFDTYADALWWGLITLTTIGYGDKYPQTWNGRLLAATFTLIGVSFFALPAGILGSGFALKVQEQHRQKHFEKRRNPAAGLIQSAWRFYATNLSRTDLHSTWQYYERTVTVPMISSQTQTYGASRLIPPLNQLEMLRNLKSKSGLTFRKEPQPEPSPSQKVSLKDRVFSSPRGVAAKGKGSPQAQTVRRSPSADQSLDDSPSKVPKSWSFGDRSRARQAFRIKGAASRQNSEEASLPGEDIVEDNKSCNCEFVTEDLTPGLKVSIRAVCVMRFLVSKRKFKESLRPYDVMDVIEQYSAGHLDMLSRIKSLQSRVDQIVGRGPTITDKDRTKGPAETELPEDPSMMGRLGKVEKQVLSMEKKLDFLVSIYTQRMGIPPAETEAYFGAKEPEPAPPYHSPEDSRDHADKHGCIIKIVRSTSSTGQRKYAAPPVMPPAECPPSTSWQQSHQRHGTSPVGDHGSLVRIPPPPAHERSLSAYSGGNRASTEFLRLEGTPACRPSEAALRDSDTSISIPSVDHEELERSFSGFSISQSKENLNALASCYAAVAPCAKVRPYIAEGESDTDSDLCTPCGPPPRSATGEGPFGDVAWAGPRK
KCNQ2 inh: blocks the rat KCNQ2 potassium channel; O88943; CHO-K1 KCNQ2, FluxOR thallium flux, 20 min; hits give low values; B-score at 10 µM; actives 1.1% (n = 310,000); AID 2156;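 active = fluorescence ratio B-score at most minus 3 library SDs, with starting brightness B-score within 2 library SDs, cut at about -5.5 in these data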
KCNQ2 inh conf: rat KCNQ2 channel inhibition, confirmatory screen; activity change, negative = inhibition, % at 10 µM; KCNQ2-expressing cells, thallium flux; hits give low values; actives 57% (n = 1,000); shares compounds with KCNQ2 inh;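 also: 0% = vehicle wells and values are ratio percent relative to vehicle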
KCNQ1 spec: selectivity of KCNQ2 inhibitors against human KCNQ1. KCNQ1-expressing cells, FluxOR thallium flux fluorescence; hits give low values. shares compounds with KCNQ2 inh. actives 15% (n = 1,000). activity change, negative = inhibition, % at 10 µM. AID 493026;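 active = activity change at least 3 SD of negative controls below their mean in both duplicate wells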;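 also: CHO cells stably transfected with KCNQ1 and depolarized by potassium stimulus; peak minus minimum fluorescence over baseline after thallium addition; 0% = vehicle negative control and -100% = blank without thallium stimulus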
CHO parental ctr: activity in parental CHO cells lacking KCNQ2; actives 14% (n = 1,000); activity change, % at 10 µM; thallium flux counter-screen; hits give low values; AID 493029; shares compounds with KCNQ2 inh;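 also: 0% = vehicle negative controls with stimulus buffer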
KCNQ2 patch conf: confirmation of rat KCNQ2 potassium channel inhibitors. shares compounds with KCNQ2 inh. KCNQ2-expressing cells, automated patch clamp current. calls only at 10 µM. actives 49% (n = 550). AID 588531
An asterisk follows results filed as active; i = inactive; / = no result shown; + = active, no number. The list is not random: actives were taken first. Their share in the collection is about 1.6%. Unless noted, no rule for the calls is given here.

SMILES	KCNQ2 pot	KCNQ2 inh	KCNQ2 inh conf	KCNQ1 spec	CHO parental ctr	others
COc1ccc(-c2cc(C(=O)N3CC(C)CC(C)C3)c3ccccc3n2)cc1 (centres undefined)	-8.7	-8.7*	-35%*	i	i	KCNQ2 patch conf=+
O=C(c1ccc(F)cc1)N(NC(=O)C(O)(c1ccccc1)c1ccccc1)c1ccccc1	/	i	/	/	/
COc1ncnc2c1sc1nc(-c3ccccc3)c3c(c12)CCCC3	0.04	i	/	/	/
COC(=O)c1cnn(-c2ccc(Cl)cc2)c1/C=N/NC(N)=S	/	i	/	/	/
O=C(NCCCCc1ccccc1)c1ccc(Br)cc1	1.2	i	/	/	/
OC(CNCCc1ccccc1)COc1ccc(OCC(O)CNCCc2ccccc2)cc1 (centres undefined)	/	i	/	/	/
COc1cc(-c2nc3ccccn3c2NCc2ccccc2)ccc1SC1CCCCC1	-8.7	-8.7*	i	i	i
NC(=O)C1CCN(C(=O)c2ccc(OCC(=O)Nc3cccc(C(F)(F)F)c3)cc2)CC1	/	i	/	/	/
O=[N+]([O-])c1ccccc1S(=O)(=O)N1CCCc2ccccc21	/	i	/	/	/
Cc1ccc(N=C2CCCN2Cc2ccccc2)c(C#N)c1	-9	-9*	-47%*	-43%*	-34%*	KCNQ2 patch conf=+
O=C(COC(=O)c1nn(-c2ccccc2C(F)(F)F)cc1O)c1ccc(OC(F)F)cc1	0.24	i	/	/	/
COC(=O)c1cnc(Oc2ccc(NC(=O)NC(=O)c3ccccc3Cl)cc2)cc1C(F)(F)F	1.1	i	/	/	/
Cc1ccc(COc2ccc(CNCCCN3CCCCCC3=O)cc2)cc1	/	i	/	/	/
CC(Sc1nnc2ccccn12)C(=O)NCc1ccc2c(c1)OCO2 (centres undefined)	/	i	/	/	/
Cc1ccc(S(=O)(=O)NCCSc2nnnn2-c2cc(C)ccc2C)cc1	0.86	i	/	/	/
Cc1cc(N2C(=O)C=CC2=O)c([N+](=O)[O-])cc1C	/	i	/	/	/
Cc1ccc(C(=O)/C=C/C(=O)c2ccc(C)cc2)cc1	-7.5	-7.5*	i	i	i
CC(=O)N1CCN(C(=O)CCCNC(=O)c2ccc(Cl)cc2)CC1	/	i	/	/	/
C=CCn1c(CSCc2ccccc2)nnc1SCC(=O)N1CCN(c2ccccc2)CC1	/	i	/	/	/
Cc1onc(-c2c(Cl)cccc2Cl)c1COC(=O)c1ccc(Cl)cc1	/	i	/	/	/
O=C(CCC(=O)N1CCCCCC1)NCc1ccc(F)cc1	/	i	/	/	/
C=C[C@]1(C)C=C2CCC3[C@](C)(CCC[C@@]3(C)C(=O)O)C2CC1 (some centres undefined)	/	i	/	/	/
COc1cccc(NC(=O)Nc2ccc(C(C)(C)C)cc2)c1	-8.7	-8.7*	i	i	i
CCN(CC)S(=O)(=O)c1ccc(OC)c(NC(=O)CC2CCCC2)c1	/	i	/	/	/
Cc1ccc2nc(-c3ccccc3)cc(C(=O)N(C)CC(=O)Nc3ccccc3Br)c2c1	-8.1	-8.1*	i	i	i
SMILES	KCNQ2 pot	KCNQ2 inh	KCNQ2 inh conf	KCNQ1 spec	CHO parental ctr	others
COc1cc(CCC(=O)Nc2nccs2)cc(OC)c1OC	0.39	i	/	/	/
c1ccc(-c2noc(-c3ccccc3-c3ccccc3)n2)cc1	-8.6	-8.6*	-24%*	i	i	KCNQ2 patch conf=i
CCN1C(=O)N[C@@H](c2cccc(F)c2)C(C(=O)OC)=C1C	0.13	i	/	/	/
CC1(c2nnc(-c3cccc(Cl)c3)o2)CC(c2ccc(OC(F)(F)F)cc2)=NO1 (centres undefined)	/	i	/	/	/
CCc1nc2ccc(F)cc2c(C(=O)NC2CCCCC2C)c1C (centres undefined)	-7.1	-7.1*	-26%*	i	i	KCNQ2 patch conf=+
COCCOc1ccc(C(F)(F)F)cc1NC(=O)c1ccc(C)cc1	/	i	/	/	/
COc1ccc(/C=C(/C(=O)c2cccs2)N2C=CC=CC2=C(C#N)C#N)cc1	-7.9	-7.9*	-42%*	i	i	KCNQ2 patch conf=i
CCOC(=O)N1C/C(=C\c2ccccc2)C(=O)/C(=C/c2ccccc2)C1	-6.9	-6.9*	-33%*	i	i	KCNQ2 patch conf=i
CC(=O)c1ccc(-n2c(C)ccc2-c2ccccc2)cc1	/	i	/	/	/
CCc1nnc(NC(=O)/C=C/c2cccs2)s1	0.69	i	/	/	/
Cc1ccc(C)c(N2CCN(C(=O)c3ccc4c(c3)c(C)c(C)n4C)CC2)c1	-6.6	-6.6*	i	i	i
O=C(Nc1ccc(F)c(Cl)c1)c1cncs1	0.44	i	/	/	/
Cc1ccc(NC(=O)C2CCN(S(=O)(=O)c3c(C)nn(C)c3C)CC2)c(Cl)c1	/	i	/	/	/
c1ccc2c(c1)Sc1ccccc1-n1cnnc1-2	/	i	/	/	/
C/C(=N\NC(=O)OC(C)(C)C)c1cccc([N+](=O)[O-])c1	/	i	/	/	/
COc1ccc2c(C)cc(SCc3c(C)noc3C)nc2c1	-10	-10*	i	i	i
CC(=O)Nc1ccc(NC(=O)[C@@H](NC(=O)c2ccccc2F)C(C)C)cc1	0.79	i	/	/	/
Cc1ccc(-c2ocnc2C(=O)Nc2ccccc2C(=O)N2CCCC2)cc1	0.17	i	/	/	/
c1ccc(C2=Nc3c(ccc4ccccc34)C(c3ccncc3)=NN2)cc1	-12	-12*	-29%*	i	i	KCNQ2 patch conf=+
COCCn1c(C)c(C)c(S(=O)(=O)c2ccccc2)c1N	/	i	/	/	/
O=C(OCC(=O)c1ccc(Cl)s1)c1ccc(CO)cc1	/	i	/	/	/
COc1ccccc1C(=O)Nc1c(-c2ccccc2)nc2ccccn12	-7.3	-7.3*	i	i	i
CC(NC(=O)C(=O)c1cn(CC(=O)N2CCOCC2)c2ccccc12)c1ccccc1 (centres undefined)	0.12	i	/	/	/
O=C1c2oc3ccc(Cl)cc3c(=O)c2C(c2cccc(Br)c2)N1CCO (centres undefined)	-11	-11*	i	i	i
CCNC(=S)NNC(=O)CCc1nc2cc(Cl)ccc2n(Cc2ccccc2)c1=O	0.23	i	/	/	/
SMILES	KCNQ2 pot	KCNQ2 inh	KCNQ2 inh conf	KCNQ1 spec	CHO parental ctr	others
CCNC(=S)Nc1ccc(S(=O)(=O)Nc2cc(C)nc(C)n2)cc1	/	i	/	/	/
CCOc1ccc(-c2cc(NC(=O)Cn3ncc4c3-c3ccccc3OC4)on2)cc1OCC	1.6	i	/	/	/
Cc1ccc(C(C[N+](=O)[O-])Sc2ccc(N)cc2)cc1 (centres undefined)	-9.4	-9.4*	-30%*	i	i	KCNQ2 patch conf=i
COC(=O)c1cn(NC(=O)Cc2ccc(OC)c(OC)c2)c(=O)c2ccccc12	/	i	/	/	/
On1c(-c2ccccc2)nc2ccc(Cl)cc21	/	i	/	/	/
CN(Cc1ccc(F)cc1)C(=O)C(c1ccccc1)c1ccccc1	/	i	/	/	/
O=C(O)CCCC(=O)N1CC(=O)Nc2ccccc21	1.7	i	/	/	/
CCCSc1nc(NCc2ccco2)c2c3c(sc2n1)COC(C)(C)C3	-9.8	-9.8*	i	i	i
CN(c1ccccc1C(=O)Nc1cccc(Br)c1)S(=O)(=O)c1ccccc1	-6.7	-6.7*	i	i	i

Screening results: PubChem BioAssay, Johns Hopkins Ion Channel Center
